Compounds with a hit are over-represented: about 3.8% of the library has one in this group of screens.
GLS inh: blocks human kidney-isoform glutaminase activity. O94925. 0.21% of 410,000 active. GLS enzymatic activity, qHTS titration. Potency, µM (series often up to 45.5 µM), actives largely listed as inhibitors
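hKGA in 45 mM KH2PO4 (pH 8.2), 0.02% Tween-20 with compound, then 1mM L-Glutamine (stock as added) plus glutamate oxidase/HRP/Amplex red coupling mix. Fluorescence read initially and after 30 min at RT; signal change reflects glutamate formation.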
KAT2A inh: blocks human GCN5L2 histone acetyltransferase; Q92830; GCN5L2 HAT assay, ThioGlo1 CoA-SH fluorescence; Potency, µM (top dose mostly 58.9 µM), usual class: inhibitors; 0.21% of 390,000 active; AID 504327
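ThioGlo1-coupled HAT assay: 20nM GCN5L2, 70uM acetyl-CoA, 75uM H3(1-25) peptide, pH 7.5. Fluorescence read at 340/540nm at start and after 20 min at room temperature.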
TrxR1 substrate: is turned over as a substrate by rat TrxR1; O89049; purified TrxR1 substrate turnover, NADPH consumption readout; Potency, µM (top dose mostly 114 µM); 0.01% of 390,000 active; AID 588456; also: nearly all actives have a fitted effect of over 50% in size
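Rat TrxR1, dispensed at 90 nM, was prereduced with 400 uM NADPH (final) for 5 min at ~22 deg C, then incubated with compound 15 min before 400 uM selenite. A first-read NADPH fluorescence drop versus no-compound background flagged substrates.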
Sfp PPTase inh: blocks B. subtilis Sfp PPTase activity; Biochemical Sfp PPTase activity, qHTS; Potency, µM, usual class: inhibitors; 3.5% of 310,000 active; AID 1490;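 also: the enzyme is Sfp with the accession as filed and its product quenches rhodamine fluorescence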
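Compounds were incubated with enzyme (final 15 nM) for 15 min at room temperature before substrate addition started the reaction. Fluorescence at 525 nm excitation, 598 nm emission was recorded immediately and after 30 minutes.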
TrxR1 inh: rat TrxR1 inhibition; Potency, µM (titrated, usually from 114 µM), actives largely listed as inhibitors; recombinant rTrxR1, NADPH fluorescence consumption, selenite substrate; O89049; 1% of 390,000 active; also: nearly all actives have a fitted effect of over 65% in size
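Rat TrxR1 (90 nM in the dispensed reagent) was pre-reduced with 400 uM NADPH for 5 min at room temperature, then incubated with compound for 15 min. After 400 uM selenite was added, NADPH fluorescence (Ex 340/Em 450 nm) was followed for 8 min.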
VDR inhibitor: inhibitors of human vitamin D receptor; VDR-SRC2-3 peptide fluorescence polarization, 2 h; Potency, µM, usual class: inhibitors; 0.93% of 400,000 active; AID 504847
Target sequence (P11473 whole entry, looked up): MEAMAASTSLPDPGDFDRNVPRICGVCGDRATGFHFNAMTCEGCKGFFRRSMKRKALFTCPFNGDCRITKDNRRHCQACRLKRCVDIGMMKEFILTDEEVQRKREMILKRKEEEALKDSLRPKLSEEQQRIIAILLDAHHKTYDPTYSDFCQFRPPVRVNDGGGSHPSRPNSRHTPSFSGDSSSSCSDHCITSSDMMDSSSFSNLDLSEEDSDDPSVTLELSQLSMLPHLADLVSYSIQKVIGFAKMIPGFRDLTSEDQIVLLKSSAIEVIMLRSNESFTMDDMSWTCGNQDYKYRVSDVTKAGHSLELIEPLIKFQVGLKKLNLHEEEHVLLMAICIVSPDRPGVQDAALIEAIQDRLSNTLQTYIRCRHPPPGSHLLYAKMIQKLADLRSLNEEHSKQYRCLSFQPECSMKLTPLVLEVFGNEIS
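The screen uses fluorescence polarization to detect compounds that interfere with recruitment of the SRC2-3 coactivator peptide to VDR; plates are read after 2 h at room temperature.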
Hits are given with their value; [ ] = another dose, or the depositor's remark. Calls follow the shape of the dose curve; as a rule, active = well fitted curve in the direction sought with a large enough effect; inconclusive = small, poorly fitted or top-dose-only effect, or another doubt; inactive = no such curve, though single readings can be large; an effect the other way counts as inactive or inconclusive.

`CCOC(=O)c1c(-c2ccc(C)o2)csc1NC(=O)CN1CCN(CC)CC1` gave GLS inh inactive, KAT2A inh inactive, TrxR1 substrate inactive, Sfp PPTase inh inactive, TrxR1 inh 4.5µM and VDR inhibitor inactive.
For COc1ccc(NC(=S)NNc2ccc(C(=O)O)cc2)cc1 the results were GLS inh inactive, KAT2A inh inactive, TrxR1 substrate inactive, Sfp PPTase inh inactive, TrxR1 inh inactive and VDR inhibitor 32µM.
Screening CCN(CC)CCC(=O)N1C/C(=C/c2ccccc2)C(=O)/C(=C\c2ccccc2)C1 returned GLS inh inactive, TrxR1 substrate inactive, TrxR1 inh inactive and VDR inhibitor 45µM.
`O=C(Nc1nc(-c2cccs2)cs1)c1ccc(Cl)s1` gave GLS inh inactive, KAT2A inh inactive, TrxR1 substrate inactive, Sfp PPTase inh inactive, TrxR1 inh inactive and VDR inhibitor inactive.
Screening CCOC(=O)c1c(-c2ccc(OC)cc2)csc1NC(=O)CNCc1ccco1 returned GLS inh inactive, KAT2A inh inactive, TrxR1 substrate inactive, Sfp PPTase inh inactive, TrxR1 inh inactive and VDR inhibitor inactive.
`CCOC(=O)c1c(-c2ccccc2)csc1NC(=O)CSc1nc(N)cc(N)n1` gave GLS inh inactive, KAT2A inh inactive, TrxR1 substrate inactive, Sfp PPTase inh inactive, TrxR1 inh inactive and VDR inhibitor inactive.
`CC(CC(F)(F)F)N1CCC(n2nccc2NC(=O)CCOc2ccccc2)CC1` (stereo not drawn) gave GLS inh inactive, KAT2A inh inactive, TrxR1 substrate inactive, Sfp PPTase inh inactive, TrxR1 inh inactive and VDR inhibitor inactive.
`O=C1N/C(=C/c2cccn2-c2ccccc2)C(=O)N1Cc1ccc(F)cc1` gave GLS inh inactive, KAT2A inh inactive, TrxR1 substrate inactive, Sfp PPTase inh 45µM, TrxR1 inh inactive and VDR inhibitor inactive.
Cc1ccc(S(=O)(=O)N2CCOCC2)cc1NC(=O)CN1CCN(c2ccc(O)cc2)CC1 was read as GLS inh inactive, KAT2A inh inactive, TrxR1 substrate inactive, Sfp PPTase inh 40µM, TrxR1 inh inactive and VDR inhibitor inactive.
For COC(=O)c1ccc2nc(-c3cccc(Cl)c3)c(Cc3ccccc3OC)n2c1 the results were GLS inh inactive.
For CC[n+]1c(/C=C/C=C2/N(C)c3ccccc3C2(C)C)sc2ccccc21 the results were KAT2A inh 28µM, TrxR1 substrate inactive, TrxR1 inh inactive and VDR inhibitor 35µM.
Screening COc1ccc(CNC(=O)[C@H]2C[C@@H]2[C@H](NP(=O)(c2ccccc2)c2ccccc2)c2ccccc2)cc1OC returned Sfp PPTase inh inactive.
For COc1ccc(CNS(=O)(=O)c2ccccc2Br)cc1 the results were KAT2A inh inactive, TrxR1 substrate inactive, Sfp PPTase inh inactive, TrxR1 inh inactive and VDR inhibitor inactive.
O=C(CNCc1ccccn1)Nc1cc(S(=O)(=O)N2CCCCC2)ccc1Cl was read as GLS inh inactive, KAT2A inh inactive, TrxR1 substrate inactive, Sfp PPTase inh inactive, TrxR1 inh inactive and VDR inhibitor inactive.
Screening CCC(C)S(=O)(=O)c1oc(-c2cccs2)nc1S(=O)(=O)c1ccccc1 (stereo not drawn) returned GLS inh inactive, KAT2A inh inactive, TrxR1 substrate inactive, TrxR1 inh 0.71µM and VDR inhibitor inconclusive.
For Cc1ccc2cc(CN(Cc3ccco3)C(=O)c3cccs3)c(=O)[nH]c2c1 the results were GLS inh inactive, KAT2A inh inactive, TrxR1 substrate inactive, Sfp PPTase inh 25.1µM, TrxR1 inh inactive and VDR inhibitor inactive.
OC1=C(O)c2nc3ccccc3nc21 was read as GLS inh inactive, KAT2A inh inactive, TrxR1 substrate inactive, Sfp PPTase inh inactive, TrxR1 inh 1.3µM and VDR inhibitor inactive.
`O=C(COc1ccccc1)Nc1nc(-c2cccnc2)cs1` gave GLS inh inactive, KAT2A inh inactive, TrxR1 substrate inactive, TrxR1 inh inactive and VDR inhibitor inactive.
For COC(=O)c1cc(C)nc2c1C(=O)C(=O)C=C2N1CCOCC1 the results were GLS inh inactive, KAT2A inh inactive, TrxR1 substrate 35.5µM, Sfp PPTase inh inactive, TrxR1 inh inactive and VDR inhibitor inconclusive.
`CCN(C(=O)c1ccco1)c1nc(-c2ccc(OC)cc2)cs1` gave GLS inh inactive, KAT2A inh inactive, TrxR1 substrate inactive, Sfp PPTase inh 89µM, TrxR1 inh inactive and VDR inhibitor inactive.
O=C1C=C(c2c(O)ccc3ccccc23)c2ccccc2C1=O was read as GLS inh inconclusive, TrxR1 substrate 79.4µM, TrxR1 inh inconclusive and VDR inhibitor inconclusive.
For Cc1ccc(NC2Sc3ccccc3NC2=O)cc1 (stereo not drawn) the results were GLS inh inactive, KAT2A inh inactive, TrxR1 substrate inactive, Sfp PPTase inh 8.91µM, TrxR1 inh inconclusive and VDR inhibitor 11.2µM.
`COc1cccc(-c2csc(NC(=O)Nc3ccccc3)n2)c1` gave GLS inh inactive, KAT2A inh inactive, TrxR1 substrate inactive, Sfp PPTase inh inactive, TrxR1 inh inactive and VDR inhibitor inactive.
CC(=O)C1=C(C)NC(SCC(=O)c2ccc(Cl)c(Cl)c2)=C(C#N)C1c1ccco1 (stereo not drawn) was read as GLS inh inactive, KAT2A inh inactive, TrxR1 substrate inactive, Sfp PPTase inh 3.5µM, TrxR1 inh inconclusive and VDR inhibitor inactive.
For COc1cc2cnncc2cc1OC the results were GLS inh inactive, KAT2A inh inactive, TrxR1 substrate inactive, Sfp PPTase inh inactive, TrxR1 inh inactive and VDR inhibitor inactive.
For O=C(NC(=S)Nc1cccnc1)c1cccs1 the results were GLS inh inactive, KAT2A inh inactive, TrxR1 substrate inactive, Sfp PPTase inh 56µM, TrxR1 inh inactive and VDR inhibitor inconclusive.
O=C(NCC1CCCN(C(=O)CN2CCCCC2)C1)c1ccccc1Cl (stereo not drawn) was read as GLS inh inactive, KAT2A inh inactive, TrxR1 substrate inactive, Sfp PPTase inh inactive, TrxR1 inh inactive and VDR inhibitor inactive.
`Cn1c(N2CCOCC2)nc2c1c(=O)n(Cc1ccc(Cl)cc1)c(=O)n2C` gave GLS inh 13µM, TrxR1 substrate inactive, TrxR1 inh inactive and VDR inhibitor inactive.
N#Cc1ccc(CCc2ccccc2)[nH]c1=O was read as GLS inh inactive, TrxR1 substrate inactive[2.29 µM], TrxR1 inh inactive[2.29 µM] and VDR inhibitor inactive.

Screening results: PubChem, National Center for Advancing Translational Sciences (NCATS)
